Growth inhibition data for nine molecules are collected here from PubChem BioAssay (NCI).

A short description of assay [1]: NCI Yeast Anticancer Drug Screen. Data for the rad50 strain (AID 155).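 Also: 0% = growth of vehicle-only cultures of the same strain.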 Particulars: S. cerevisiae rad50 strain growth inhibition, active compounds read high. The method in brief:
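Inhibition values express reduced yeast growth in compound-treated cultures relative to vehicle-treated controls.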

Assay [2] is described as follows: NCI Yeast Anticancer Drug Screen. Data for the mec2-1 strain (AID 157). Particulars: S. cerevisiae mec2-1 strain, active compounds read high. The method in brief: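 Readout is yeast growth inhibition, normalised to vehicle-treated controls, in the mec2-1 strain exposed to compound.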
Assay [3] can be described thus: NCI Yeast Anticancer Drug Screen. Data for the sgs1 mgt1 strain (AID 161).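 Also: 0% = growth of cultures given vehicle only.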 Particulars: S. cerevisiae sgs1 mgt1 strain, active compounds read high. In a few lines:
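Growth of a repair-deficient yeast mutant was monitored after compound treatment and expressed as inhibition relative to vehicle-treated cultures.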

Assay [4] in a line: NCI Yeast Anticancer Drug Screen. Data for the cln2 rad14 strain (AID 165).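 Also: 0% = growth equal to vehicle treated cultures.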 The settings on record: S. cerevisiae cln2 rad14 strain, active compounds read high. The method in brief:
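Relative to vehicle controls, growth inhibition of compound-treated cln2 rad14 yeast was recorded.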

Assay [5] can be described thus: NCI Yeast Anticancer Drug Screen. Data for the bub3 strain (AID 167). The settings on record: S. cerevisiae bub3 mutant strain, active compounds read high. The method in brief:
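Steps: expose the mutant yeast strain to compound; grow alongside vehicle-treated cultures; measure growth; express inhibition against the vehicle cultures.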

Assay [6] is described as follows: NCI Yeast Anticancer Drug Screen. Data for the mlh1 rad18 strain (AID 175). The settings on record: S. cerevisiae mlh1 rad18 strain growth inhibition, active compounds read high. The method in brief:
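Test agents were incubated with a yeast strain of defined genotype (DNA damage repair defect). Inhibition of growth was derived by comparison with vehicle-exposed cultures.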

Where [7] appears, read: at 5.0 µM (retest, dose inferred, filed as 0.5).
[8] abbreviates: at 50.0 µM (retest, dose inferred, filed as 5.0).

SMILES strings stand for the structures. About 79,000 compounds went through this panel and 15% of them were active in at least one assay; those are over-represented in the sample as a whole. Values without a mark were called inactive. The source made the active and inactive calls. Rule as the data show it: active = growth inhibition above about 70%; inactive = the rest. Where a SMILES comes first, the peptide text is derived from it. The star is where a group is joined. Cbz = O=C(OCc1ccccc1)*; Boc = CC(C)(C)OC(=O)*; OSu = O=C1CCC(=O)N1O*; Bn = c1ccc(C*)cc1

Turning to `CC(CO)(CO)N=Cc1cc(I)cc(I)c1O`, the growth inhibition was 91% (active) in assay [1] (setting [7]); 100% (active) in assay [1] (setting [8]); 99.6% (active) in assay [1] (at 50.0 µM); 97% (active) in assay [2] (setting [7]); 100% (active) in assay [2] (setting [8]); 99.6% (active) in assay [2] (at 50.0 µM). Also, the growth inhibition in assay [3] (setting [7]) was 86% (active); in assay [3] (setting [8]), 99% (active); in assay [3] (at 50.0 µM) it was 99.7% (active); in assay [4] (setting [7]), 87% (active); in assay [4] (setting [8]), 99% (active); in assay [4] (at 50.0 µM), 99.4% (active). The growth inhibition in assay [5] (setting [7]) is 86% (active); in assay [5] (setting [8]) it was 100% (active); in assay [5] (at 50.0 µM), 99.5% (active); in assay [6] (setting [7]) it was 98% (active); in assay [6] (setting [8]), 100% (active); in assay [6] (at 50.0 µM) it was 99.6% (active).
On to `CN(/N=C/c1ccc([N+](=O)[O-])o1)C(N)=O`, for which the growth inhibition in assay [1] (setting [7]) is 10%; in assay [1] (setting [8]) it was 44%; in assay [1] (at 50.0 µM), 80% (active); in assay [2] (setting [7]), 4%; in assay [2] (setting [8]), 18%; in assay [2] (at 50.0 µM), 49.5%. Besides, the growth inhibition is 10% in assay [3] (setting [7]); 57% in assay [3] (setting [8]); 87.3% (active) in assay [3] (at 50.0 µM); 3% in assay [4] (setting [7]); 17% in assay [4] (setting [8]); 49.5% in assay [4] (at 50.0 µM). Moreover, the growth inhibition was 6% in assay [5] (setting [7]); 28% in assay [5] (setting [8]); 46.3% in assay [5] (at 50.0 µM); 22% in assay [6] (setting [7]); 58% in assay [6] (setting [8]); 89.4% (active) in assay [6] (at 50.0 µM).
Consider `O=C1C2=C(CCCC2)C(=O)c2ccccc21`, for which the growth inhibition was 6% in assay [1] (setting [7]); 76% (active) in assay [1] (setting [8]); 25.4% in assay [1] (at 50.0 µM); 8% in assay [2] (setting [7]); 79% (active) in assay [2] (setting [8]); 13.7% in assay [2] (at 50.0 µM). The growth inhibition is 11% in assay [3] (setting [7]); 71% (active) in assay [3] (setting [8]); 28% in assay [3] (at 50.0 µM); 3% in assay [4] (setting [7]); 15% in assay [4] (setting [8]); -30.5% in assay [4] (at 50.0 µM). Besides, the growth inhibition in assay [5] (setting [7]) was 35%; in assay [5] (setting [8]) it was 79% (active); in assay [5] (at 50.0 µM), 60.4%; in assay [6] (setting [7]), 7%; in assay [6] (setting [8]), 43%; in assay [6] (at 50.0 µM), 68.5%.
Consider `O=c1oc(-c2ccc(Cl)c([N+](=O)[O-])c2)ns1`, for which the growth inhibition is 1% in assay [1] (setting [7]); 92% (active) in assay [1] (setting [8]); 97.1% (active) in assay [1] (at 50.0 µM); 3% in assay [2] (setting [7]); 93% (active) in assay [2] (setting [8]); 95.3% (active) in assay [2] (at 50.0 µM). Further, the growth inhibition in assay [3] (setting [7]) was 4%; in assay [3] (setting [8]), 89% (active); in assay [3] (at 50.0 µM) it was 97.8% (active); in assay [4] (setting [7]) it was 4%; in assay [4] (setting [8]), 48%; in assay [4] (at 50.0 µM), 53.6%. The growth inhibition is 1% in assay [5] (setting [7]); 91% (active) in assay [5] (setting [8]); 97.2% (active) in assay [5] (at 50.0 µM); 2% in assay [6] (setting [7]); 98% (active) in assay [6] (setting [8]); 91.8% (active) in assay [6] (at 50.0 µM).
Turning to `C=C1CCCCC1C(C(=O)O)(c1ccccc1)c1ccccc1` (configuration not stated), the growth inhibition in assay [1] (setting [7]) was 77% (active); in assay [1] (setting [8]), 98% (active); in assay [1] (at 50.0 µM), 98.7% (active); in assay [2] (setting [7]), 71% (active); in assay [2] (setting [8]), 99% (active); in assay [2] (at 50.0 µM), 99.3% (active). Also, the growth inhibition in assay [3] (setting [7]) is 79% (active); in assay [3] (setting [8]), 99% (active); in assay [3] (at 50.0 µM) it was 99.3% (active); in assay [4] (setting [7]), 72% (active); in assay [4] (setting [8]), 99% (active); in assay [4] (at 50.0 µM), 99.3% (active). The growth inhibition in assay [5] (setting [7]) was 51%; in assay [5] (setting [8]) it was 99% (active); in assay [5] (at 50.0 µM), 98.2% (active); in assay [6] (setting [7]), 92% (active); in assay [6] (setting [8]), 99% (active); in assay [6] (at 50.0 µM), 99.5% (active).
As to `CC(=O)c1cccc([N+](=O)[O-])c1`, the growth inhibition was -2% in assay [1] (setting [7]); 5% in assay [1] (setting [8]); 27.4% in assay [1] (at 50.0 µM); -2% in assay [2] (setting [7]); 2% in assay [2] (setting [8]); -9.25% in assay [2] (at 50.0 µM). The growth inhibition in assay [3] (setting [7]) was -1%; in assay [3] (setting [8]), 2%; in assay [3] (at 50.0 µM), 24.4%; in assay [4] (setting [7]), -1%; in assay [4] (setting [8]), -2%; in assay [4] (at 50.0 µM) it was 44.9%. The growth inhibition was 1% in assay [5] (setting [7]); 7% in assay [5] (setting [8]); 9.25% in assay [5] (at 50.0 µM); -3% in assay [6] (setting [7]); 3% in assay [6] (setting [8]); 9% in assay [6] (at 50.0 µM).
As to `CC(C)(C)OC(=O)NC(Cc1ccc(OCc2ccccc2)cc1)C(=O)NC(CCCCNC(=O)OCc1ccccc1)C(=O)ON1C(=O)CCC1=O` (configuration not stated) (Boc-Tyr(Bn)-Lys(Cbz)-OSu; configuration not given here), the growth inhibition in assay [1] (setting [7]) is 47%; in assay [1] (setting [8]), 73% (active); in assay [1] (at 50.0 µM), 64.2%; in assay [2] (setting [7]), 31%; in assay [2] (setting [8]), 66%; in assay [2] (at 50.0 µM), 48.5%. The growth inhibition in assay [3] (setting [7]) was 40%; in assay [3] (setting [8]) it was 64%; in assay [3] (at 50.0 µM) it was 38.9%; in assay [4] (setting [7]) it was 31%; in assay [4] (setting [8]) it was 50%; in assay [4] (at 50.0 µM), 55.5%. For the same molecule, the growth inhibition in assay [5] (setting [7]) is 37%; in assay [5] (setting [8]), 70% (active); in assay [5] (at 50.0 µM), 62.5%; in assay [6] (setting [7]), 51%; in assay [6] (setting [8]) it was 83% (active); in assay [6] (at 50.0 µM) it was 57%.
Consider `O=C1CNC(=O)c2cc(Cl)ccc2N1`, for which the growth inhibition was 46% in assay [1] (setting [7]); 45% in assay [1] (setting [8]); -8.75% in assay [1] (at 50.0 µM); 25% in assay [2] (setting [7]); 32% in assay [2] (setting [8]); -26.1% in assay [2] (at 50.0 µM). In addition, the growth inhibition in assay [3] (setting [7]) is 34%; in assay [3] (setting [8]) it was 44%; in assay [3] (at 50.0 µM), 8.6%; in assay [4] (setting [7]), 28%; in assay [4] (setting [8]) it was 29%; in assay [4] (at 50.0 µM), 13.9%. The growth inhibition in assay [5] (setting [7]) was 34%; in assay [5] (setting [8]) it was 67%; in assay [5] (at 50.0 µM), 40.1%; in assay [6] (setting [7]), 44%; in assay [6] (setting [8]), 42%; in assay [6] (at 50.0 µM), -2.1%.
`N#CCCN(CCC#N)c1ccc(C(Sc2ccccc2)C(NC(=O)c2cc([N+](=O)[O-])ccc2Cl)C(=O)Sc2ccccc2)cc1` (configuration not stated): the growth inhibition is 29% in assay [1] (setting [7]); 74% (active) in assay [1] (setting [8]); 75.7% (active) in assay [1] (at 50.0 µM); 25% in assay [2] (setting [7]); 93% (active) in assay [2] (setting [8]); 58.8% in assay [2] (at 50.0 µM). The growth inhibition in assay [3] (setting [7]) was 30%; in assay [3] (setting [8]) it was 85% (active); in assay [3] (at 50.0 µM), 51.3%; in assay [4] (setting [7]) it was 16%; in assay [4] (setting [8]) it was 37%; in assay [4] (at 50.0 µM), 51.6%. Further, the growth inhibition in assay [5] (setting [7]) is 22%; in assay [5] (setting [8]), 91% (active); in assay [5] (at 50.0 µM), 74.7% (active); in assay [6] (setting [7]), 47%; in assay [6] (setting [8]) it was 85% (active); in assay [6] (at 50.0 µM), 73.3% (active).
